# Source: PubChem BioAssay AID761 (NMMLSC, 2007)
# Hit rate of the full screen: of about 190,000 compounds, about 400 (0.21%) were called active. Another 2% or so got no clear call; they are omitted.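 How the source made its calls: active means percent activity GTP binding at least 20 points away from the 100% baseline, either down as inhibitor or up as activator; inconclusive means compound flagged as likely green fluorescent from well-wide comparison; inactive means the rest.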 The list comes from a sample in which actives are over-represented; it also holds similar structures and randomly drawn compounds.
# Target: Cell division control protein 42 homolog (Homo sapiens) (UniProt P60953)
# Sequence (P60953 whole entry, looked up): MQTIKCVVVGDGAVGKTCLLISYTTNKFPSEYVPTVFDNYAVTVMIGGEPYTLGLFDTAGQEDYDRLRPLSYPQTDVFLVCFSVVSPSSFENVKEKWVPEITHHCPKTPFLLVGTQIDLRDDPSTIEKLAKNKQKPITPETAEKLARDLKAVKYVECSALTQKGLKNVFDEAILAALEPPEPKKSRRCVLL
# Assay: wildtype Cdc42 fluorescent GTP binding changes, either direction – biochemical, multiplex bead flow cytometry, Bodipy-GTP, primary screen (AID 761);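 further: median bead fluorescence of bound Bodipy-FL-GTP at 100 nM; 0% = excess unlabeled GTP control and 100% = no compound control; below 100% means less GTP binding so inhibitor and above means activator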
# Conditions: GST-Cdc42 beads, at 10 µM, actives lie on both sides
row,SMILES,percent activity (GTP binding)
1,O=C(/C=C/c1ccccc1[N+](=O)[O-])OC1CCCCC1=O (centres undefined),97% (inactive)
2,COCCSc1nnc(NC(=O)c2cc(OC)c(OC)cc2[N+](=O)[O-])s1,102% (inactive)
3,CCn1c(COc2c(C)cccc2C)nnc1SCc1nc2ccccc2c(=O)[nH]1,94% (inactive)
4,O=C(c1ccc(OC2CCN(Cc3ccccn3)CC2)cc1)N1CCCCCC1,96% (inactive)
5,Cc1cc(N2CCN(C)CC2)nc2ccc(NC(=S)N3CCOCC3)cc12,96% (inactive)
6,NC(N)=Nc1nc2ccc(Br)cc2c(=O)[nH]1,93% (inactive)
7,O=C(OCC1O[C@@H](OC(=O)c2cc(O)c(O)c(O)c2)[C@@H](OC(=O)c2cc(O)c(O)c(O)c2)[C@@H](OC(=O)c2cc(O)c(O)c(O)c2)[C@@H]1OC(=O)c1cc(O)c(O)c(O)c1)c1cc(O)c(O)c(O)c1 (some centres undefined),79% (active)
8,Cc1nc([N+](=O)[O-])cn1CC(=O)Nc1ccc2c(c1)OCO2,94% (inactive)
9,Cc1cc(C)n(-c2ccc(C(=O)O)cc2[N+](=O)[O-])n1,98% (inactive)
10,CCOc1cc2[nH]c(=O)n(Cc3ccc(C(=O)NCCCN4CCCC4=O)cc3)c(=O)c2cc1OCC,98% (inactive)
11,O=C(NN=C1CCC(=NNC(=O)c2cccnc2)CC1)c1cccnc1,96% (inactive)
12,Nc1ccc(OCC(O)C[n+]2ccc(CCS(=O)(=O)[O-])cc2)cc1 (centres undefined),102% (inactive)
13,COc1cc(OC)c(C(=O)OCC(=O)N2CC(=O)Nc3ccccc32)cc1OC,103% (inactive)
14,O=C(/C=C/c1ccccc1)Oc1coc(CSc2ncccn2)cc1=O,91% (inactive)
15,CN(c1ccccc1)c1ccc(/C=c2\s/c(=C(/C#N)C(=O)C(C)(C)C)n(Cc3ccco3)c2=O)cc1,143% [activator] (active)
16,CCOC(=O)C1(Cc2cccc(OC)c2)CCCN(S(=O)(=O)c2cccnc2)C1 (centres undefined),100% (inactive)
17,COc1ccc(CN2CCCC(CNC(=O)c3ccc(F)cc3)C2)cc1OC (centres undefined),97% (inactive)
18,COCCN(Cc1nc(-c2ccc(C(F)(F)F)cc2)no1)C(C)C,94% (inactive)
19,Cc1nc(N2CCC(C)CC2)c2c(C)c(C(=O)Nc3cc(F)ccc3C)sc2n1,92% (inactive)
20,O=C(N/N=C/c1ccco1)c1ccc(C(=O)N/N=C/c2ccco2)o1,84% (inactive)
21,CC(=O)C1=C(C)NC2=C(C(=O)CC(C)(C)C2)C1C (centres undefined),96% (inactive)
22,COc1ccc(C)cc1NC(=O)Nc1ccccc1SC,98% (inactive)
23,COC(=O)c1ccc(-n2cnc3ccccc32)nc1,95% (inactive)
24,CCOC(=O)C(CC)/C(C)=N\NC(=O)c1cccc(C)c1 (centres undefined),92% (inactive)
25,CC(=O)Nc1ccccc1NC(=O)c1cc(C)cc(C)c1,98% (inactive)

row,SMILES,percent activity (GTP binding)
1,O=C(NCC(O)c1ccc([N+](=O)[O-])cc1)C1CCCCC1 (centres undefined),97% (inactive)
2,O=C(CSc1nnnn1-c1ccc(O)cc1)N1N=C(c2ccc3ccccc3c2)CC1c1ccccc1 (centres undefined),98% (inactive)
3,CC(=O)c1ccc(NC(=O)CSC(=S)N2CCCC2)cc1,97% (inactive)
4,O=C(Nc1cccnc1)c1ccc(Cl)c([N+](=O)[O-])c1,96% (inactive)
5,CC(=O)Nc1nc(N(C)C)nc(N(C)C)n1,97% (inactive)
6,O=C(NNC(=S)NCCCN1CCOCC1)c1ccncc1,98% (inactive)
7,COC(=O)c1cc(NC(=O)CN2CCN(C(C)=O)CC2)cc(C(=O)OC)c1,99% (inactive)
8,Cc1ccccc1CN1C[C@@H]2C[C@@H](c3ccc4nsnc4c3)N3CCC[C@@]23C1=O,101% (inactive)
9,Cc1ccc(C(=O)CS(C)(=O)=O)cc1,104% (inactive)
10,O=C(NCc1cccs1)c1cc(-c2ccccn2)nc2ccc(Br)cc12,98% (inactive)
11,CCS(=O)(=O)C1=NSC2=NC(=O)/C(=C\c3cc(C)n(-c4cccc(OC)c4)c3C)C(=N)N21,93% (inactive)
12,CCN(CC)Cc1nc2sc(C)c(C)c2c(=O)[nH]1,94% (inactive)
13,CC(=O)c1cc(C#N)c(N2CC(C)OC(C)C2)nc1C (centres undefined),98% (inactive)
14,COc1ccccc1NC(=O)C1=C(C)NC(=O)NC1c1ccc(C)s1 (centres undefined),93% (inactive)
15,COc1ccc(/C=N/Nc2ncnc3sc4c(c23)CCCC4)cc1O,73% (active)
16,O=C(NCc1ccco1)C(=O)c1cn(CC(=O)N2CCCCCC2)c2ccccc12,94% (inactive)
17,CCC1(CC)NC(=O)N(CC(=O)OCC(=O)NC(=O)c2ccccc2)C1=O,101% (inactive)
18,O=C(N/N=C/c1ccco1)c1ccc(NC(=O)C2CC2)cc1,92% (inactive)
19,O=[N+]([O-])c1cccc(/C([O-])=C(/C(=S)Nc2ccccc2F)[n+]2ccccc2)c1,95% (inactive)
20,O=C(COC(=O)CCc1ccc(S(=O)(=O)N2CCOCC2)cc1)Nc1cccc(Cl)c1,97% (inactive)
21,OC1CCCN(c2ncnc3c2nnn3Cc2c(F)cccc2Cl)C1 (centres undefined),94% (inactive)
22,O=C(COc1cc(Cl)c(Cl)cc1Cl)NCCc1ccccn1,94% (inactive)
23,COc1ccc(Cl)cc1NC(=O)NC(C)C(C)(C)C (centres undefined),101% (inactive)
24,S=C(NC1CCCCC1)NN1CCOCC1,99% (inactive)
